In PubChem BioAssay:
Calls of active or inactive are those of the source.

Columns and labels:
Albumin (Bos taurus) = Albumin (Bos taurus) (UniProt P02769); test: compounds binding labelled BSA control protein – biochemical, small-molecule microarray, Alexa647 label, 635/667 nm fluorescence, artefact control for SMM control protein annotation, profiling panel (AID 1118); conditions: BSA-A647 binding, fluorescence 635 nm, higher = more signal;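 note: score merges 667 nm emission intensity and signal-to-noise per printed compound spot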
Sequence of Albumin (Bos taurus) (P02769 whole entry, looked up): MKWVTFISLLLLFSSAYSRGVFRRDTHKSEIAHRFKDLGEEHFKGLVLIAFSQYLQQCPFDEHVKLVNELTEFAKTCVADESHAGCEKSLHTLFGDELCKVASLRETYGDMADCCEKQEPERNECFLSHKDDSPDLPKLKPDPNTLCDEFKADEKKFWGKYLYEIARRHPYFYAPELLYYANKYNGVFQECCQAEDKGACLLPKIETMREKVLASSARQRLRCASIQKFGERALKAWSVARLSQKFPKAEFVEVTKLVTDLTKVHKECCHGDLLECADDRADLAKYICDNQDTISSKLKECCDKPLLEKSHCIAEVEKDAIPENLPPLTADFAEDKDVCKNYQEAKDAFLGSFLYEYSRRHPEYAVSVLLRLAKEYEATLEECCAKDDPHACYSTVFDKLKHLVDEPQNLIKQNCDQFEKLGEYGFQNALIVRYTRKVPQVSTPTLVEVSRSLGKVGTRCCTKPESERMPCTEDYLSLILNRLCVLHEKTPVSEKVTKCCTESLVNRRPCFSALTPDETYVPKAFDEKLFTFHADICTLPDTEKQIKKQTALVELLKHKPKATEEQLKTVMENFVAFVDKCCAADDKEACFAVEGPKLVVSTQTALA

[1] = probe aXIP binding to arrayed compounds – biochemical, NeuroSMM set, 635/667 nm fluorescence, primary screen (AID 1119); conditions: small-molecule microarray, higher = more signal, called active from +8 up or from −8 down;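 note: probe is the protein aXip251-270 applied at 1 µg/mL to compound-printed slides; binding of probe to printed compounds measured as 667 nm fluorescence plus signal to noise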
[2] = probe aNOTCH3 binding on compound microarray – biochemical, small-molecule microarray, 635/667 nm fluorescence, primary screen (AID 1120); conditions: higher = more signal;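 note: probe is a biotin-tagged antibody raised against NOTCH3 rather than NOTCH3 protein; score merges spot fluorescence near 667 nm with spot signal to noise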
[3] = probe aNOTCH2 binding on compound microarray – biochemical, small-molecule microarray, 635/667 nm fluorescence, primary screen (AID 1121); conditions: higher = more signal;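 note: score merges feature fluorescence read at 667 nm with its signal to noise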
[4] = target: Carbonic anhydrase 2 (Homo sapiens) (UniProt P00918); test: compounds binding carbonic anhydrase 2 – biochemical, small-molecule microarray, Alexa647-labelled CAII, profiling panel (AID 1122); conditions: CAII-A647 binding fluorescence, higher = more signal
[5] = COS7 lysate on small-molecule microarray, probe aHis, 635 nm (AID 1123); conditions: COS7 cell lysate, fluorescence, higher = more signal;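 note: z-score combines 667nm fluorescence intensity with signal-to-noise per printed compound spot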
[6] = probe aLAP1 signal on lysate-treated microarray – cell lysate, small-molecule microarray, COS7 lysate, primary screen (AID 1124); conditions: probe aLAP1, fluorescence, higher = more signal;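 note: lysate comes from COS7 cells expressing LAP1 and is applied at 0.3 µg/mL; score merges spot fluorescence near 667 nm with signal-to-noise over triplicate slides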
Sam68 (KHDRBS1) = test: compounds binding KHDRBS1 protein – biochemical, small-molecule microarray, 635 nm fluorescence, primary screen (AID 1125); conditions: higher = more signal;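 note: score merges 667 nm channel intensity with signal to noise over triplicate slides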
[7] = tested on: Chordin-like protein 2 (CHRDL2); test: compounds binding chordin-like 2 – biochemical, small-molecule microarray, 635 nm fluorescence, primary screen (AID 1126); conditions: fluorescence 635 nm, higher = more signal;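 note: printed compound slides probed with Chrdl2 protein at 4 µg/mL for 1 h at 4 C; score merges 667 nm emission intensity with signal to noise over three replicate slides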
[8] = target: Concanavalin-A (Canavalia ensiformis) (UniProt P02866); test: compounds binding concanavalin A lectin – biochemical, small-molecule microarray, Alexa647 label, 635 nm, artefact control for SMM control protein annotation, primary screen (AID 1127); conditions: ConA-A647 binding fluorescence, higher = more signal;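 note: z combines 667 nm emission intensity with signal-to-noise across three replicate slides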
Sequence of Concanavalin-A (Canavalia ensiformis) (P02866 whole entry, looked up): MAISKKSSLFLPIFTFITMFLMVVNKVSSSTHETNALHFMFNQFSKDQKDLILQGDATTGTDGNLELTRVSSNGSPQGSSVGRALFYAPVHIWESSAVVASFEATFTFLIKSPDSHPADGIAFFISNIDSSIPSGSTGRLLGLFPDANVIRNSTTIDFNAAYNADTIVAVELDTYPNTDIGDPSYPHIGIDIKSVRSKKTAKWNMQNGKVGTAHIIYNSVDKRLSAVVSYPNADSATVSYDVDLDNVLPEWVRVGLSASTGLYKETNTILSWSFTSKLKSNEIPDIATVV

Row | SMILES | composite z-score (Albumin (Bos taurus)) | composite Z-score [1] | composite z-score [2] | composite z-score [3] | composite z-score [4] | composite z-score [5] | composite z-score [6] | composite z-score (Sam68 (KHDRBS1)) | composite z-score [7] | composite z-score [8]
1 | O=C1O[C@H](c2ccccc2)[C@H](c2ccccc2)N2[C@H]1[C@@H](C(=O)Nc1nc3ccccc3s1)[C@]1(C(=O)Nc3ccc(C#CC4(O)CCCCCC4)cc31)[C@H]2c1ccc(O)cc1 | 0.934 | 0.928 (inactive) | 0.116 | -0.0283 | 0.415 | 2.53 | 0.797 | 1.3 | 0.528 | 1.14
2 | COC(=O)c1c(CC[C@@H](CO)NC(=O)N[C@H](Cn2cc(-c3cncn3C)nn2)C(C)C)oc(C(C)=O)c1C(=O)OC | 0.697 | 0.24 (inactive) | -0.0647 | -0.11 | 0.514 | 0.651 | 0.203 | 1.27 | 0.0779 | 1.07
3 | [N-]=[N+]=NCc1ccccc1C[C@]1(C(N)=O)N=C(c2ccc(OCCCO)cc2)O[C@H]1c1ccccc1CN=[N+]=[N-] | 1.05 | -0.469 (inactive) | 0.0254 | 0.0256 | 0.667 | 2.16 | 0.641 | 1.31 | -1.12 | 0.991
4 | COc1ccc([Si](C)(C)[C@H]2[C@H](CCO)O[C@@]3(C(=O)N(Cc4ccccc4)c4ccc(N5C(=O)c6cccc7cccc5c67)cc43)[C@@H]2C)cc1 | 0.151 | -0.229 (inactive) | -0.18 | -0.155 | 0.286 | 0.0609 | 1.06 | 0.143 | -0.966 | 0.386
5 | COC(=O)[C@H]1[C@@H]2COc3ccccc3[C@H]2N[C@H]1C(=O)OC | 0.235 | 0.0807 (inactive) | -0.0351 | -0.135 | 0.414 | 0.476 | 0.315 | 0.429 | 0.122 | 0.548
6 | C=CCN1C(=O)[C@@]2(Cc3ccccc3)N=C(c3ccc(OCCCO)cc3)O[C@H]2c2ccccc21 | 0.174 | 1.06 (inactive) | 0.0635 | 0.2 | 0.622 | 2.83 | 0.66 | 1.29 | 1.23 | 1.15
7 | Cc1ccc(S(=O)(=O)N2[C@@H](c3ccccc3)C(C(=O)O)=CC[C@H]2c2ccccc2)cc1 | 0.508 | 1.47 (inactive) | -0.0647 | -0.0771 | 0.837 | 2.33 | 0.498 | 0.702 | -0.439 | 0.0991
8 | CCCC=C(CCC)[C@@H](NS(=O)(=O)c1ccc(-c2ccccc2)cc1)c1ccc(C(=O)OC)cc1 | -0.0722 | -0.682 (inactive) | -0.0846 | -0.0651 | -0.291 | 0.257 | 0.515 | -0.829 | -0.705 | 0.115
9 | CCOC(=O)C[C@H]1[C@H](OC(=O)c2ccccc2-c2ccccc2)[C@@H](NC(=O)c2ccc(-c3ccccc3)cc2)c2cc(OCCCO)ccc2N1C(=O)Cc1ccc(OC)cc1 | 0.0867 | 0.0368 (inactive) | 0.0193 | -0.0759 | -0.0176 | 0.416 | -0.0563 | 0.406 | 0.335 | 0.398
10 | CC(C)CN1C(=O)[C@@]2(Cc3ccccc31)c1ccccc1C(=O)N(C1CCCCC1)[C@H]2c1ccc(CO)cc1 | -0.436 | 0.439 (inactive) | -0.0647 | -0.0433 | 0.781 | 0.878 | 1.23 | -0.18 | -1.43 | -1.42
11 | O=C1O[C@H](c2ccccc2)[C@H](c2ccccc2)N2[C@H]1[C@@H](C(=O)Nc1nc3ccccc3s1)[C@]1(C(=O)Nc3ccc(C#CC4=CCCCC4)cc31)[C@H]2c1ccccc1OCCO | 0.581 | 0.329 (inactive) | 0.0452 | -0.14 | 0.23 | 0.834 | -0.189 | 1.3 | 0.497 | 1
